3T3 cytotox: Cytotoxic Profiling in NIH 3T3 Cell Line of Diverse Libraries Using Quantitative High-Throughput Screening. NIH 3T3 viability, CellTiter-Glo ATP luminescence, 48-72 h. Potency, µM (top dose mostly 96.7 µM), without a hit: top-dose activity change, negative = cytotoxicity, actives largely listed as inhibitors. 4.3% of 94,000 active; note: nearly all actives have a fitted effect of over 55% in size
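Mouse fibroblast NIH 3T3 cells, 400 per well, received compound via pintool and were incubated for 48 or 72 hr prior to CellTiter-Glo ATP luminescence measurement.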
HEK cytotox: Cytotoxic Profiling in HEK 293 Cell Line of Diverse Libraries Using Quantitative High-Throughput Screening; 6.6% of 94,000 active; HEK 293 viability, ATP luminescence (CellTiter-Glo), 48-72 h; AID 1345083, 2018; Potency, µM (top dose mostly 115 µM), for the others: top-dose activity change, negative = cytotoxicity, most hits filed as inhibitors; note: nearly all actives have a fitted effect of over 60% in size
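Luminescence from cellular ATP, measured with CellTiter-Glo, indicates HEK 293 viability. Cells plated at 250 cells/well are treated with compound for 48 or 72 hr at 37 degree Celsius before reagent addition.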
Luciferase inh: Firefly luciferase inhibition profiling of diverse chemical library using quantitative high-throughput screening | purified P. pyralis luciferase, luminescence, biochemical | Potency, µM (doses to about 115 µM), usual class: inhibitors | 2.5% of 76,000 active; note: nearly all actives have a fitted effect of over 65% in size
Target sequence (P08659 whole entry, looked up): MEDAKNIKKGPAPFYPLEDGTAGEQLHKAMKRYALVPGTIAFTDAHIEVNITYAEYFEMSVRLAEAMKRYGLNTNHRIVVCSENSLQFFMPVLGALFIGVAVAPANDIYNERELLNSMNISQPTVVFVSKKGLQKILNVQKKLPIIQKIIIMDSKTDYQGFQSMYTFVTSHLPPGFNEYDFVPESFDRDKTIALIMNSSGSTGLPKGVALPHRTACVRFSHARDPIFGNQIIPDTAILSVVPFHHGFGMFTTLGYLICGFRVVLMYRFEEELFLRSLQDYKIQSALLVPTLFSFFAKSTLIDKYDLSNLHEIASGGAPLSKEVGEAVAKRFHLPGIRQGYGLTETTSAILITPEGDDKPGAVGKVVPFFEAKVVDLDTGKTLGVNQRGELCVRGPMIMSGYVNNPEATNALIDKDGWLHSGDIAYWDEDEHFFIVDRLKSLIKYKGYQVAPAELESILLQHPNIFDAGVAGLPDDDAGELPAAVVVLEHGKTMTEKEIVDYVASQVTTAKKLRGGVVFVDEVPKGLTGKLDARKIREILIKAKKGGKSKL
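Luminescence read by CCD imaging after purified firefly luciferase (10nM final) was added to substrate buffer holding 10uM D-luciferin and 10uM ATP, pH 7.5, pre-dosed with compound.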
NPR1 antag: Natriuretic polypeptide receptor (hNpr1) antagonism - Primary qHTS; Atrial natriuretic peptide receptor 1 (Homo sapiens), P16066; HEK293 hNpr1 GloSensor cGMP, ANP-stimulated luminescence; Potency, µM (top dose mostly 46.3 µM), for the others: at the highest dose activity change, negative = inhibition, actives largely listed as inhibitors; 1.6% of 76,000 active; AID 1347048, 2019; calls by dose curve; note: nearly all actives have a fitted effect of over 60% in size
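HEK293 cells stably expressing human Npr1 and cGMP GloSensor pGS-40F, loaded 2 h with 2% GloSensor reagent, given compound 30 min at room temperature. Luminescence read before and 20 min after 0.1 nM hNppA.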
Starred values were filed as active, the others as inactive; i = inactive; ? = inconclusive; · = not tested or not shown; ! = not confirmed by another sample; [ ] = another dose, or the depositor's remark. Hits are enriched below; roughly 11% of the tested compounds scored in any of these assays. Unless noted, calls come from the whole dose curve; as a rule, active = well fitted curve in the direction sought with a large enough effect; inconclusive = small, poorly fitted or top-dose-only effect, or another doubt; inactive = no such curve, though single readings can be large; an effect the other way counts as inactive or inconclusive. % is set by controls: 0 for no effect and ±100 for the full control effect; potency is the fitted concentration of half-maximal effect.

SMILES | 3T3 cytotox | HEK cytotox | Luciferase inh | NPR1 antag
COc1ccc(-c2nnc(C[C@@H]3C[C@@H](C(C)C)[C@H](CNCc4ccco4)C=C3C)o2)cc1 | ? | 45µM* | i | ?
Cc1ccc(S(=O)(=O)Nc2ccc(C)n(CC(=O)N3CCCCCC3)c2=O)cc1 | i | 4% | i | -1%
CNC(=O)c1cc(C)nc2onc(C3CCCN3C(=O)c3ccccc3Cl)c12 (stereo not drawn) | -22% | -9% | · | ·
CN1C(=O)[C@@H]2C[C@@H](CN2C2CCC2)Oc2ccccc21 | 50µM* | 89µM* | i | -16%[70.6 µM]
COc1ccc(-c2cn3cc(C(=O)N4CCOCC4)nc3s2)cc1 | ? | 63µM* | · | ·
CN(Cc1ccon1)Cc1ccccc1OCC(O)CN1CCCCC1 (stereo not drawn) | i | 3% | i | 5%
O=C(NC1CC1)c1ccccc1OCC1CCCN(Cc2cccc3[nH]ccc23)C1 (stereo not drawn) | -24% | 35µM* | i | -10%
O=[S+]([O-])(c1cccs1)N1CCC2(CC1)CC(Cc1ccccc1)=NO2 | ? | 45µM* | i | -30%
COc1cccc(-c2ccc(CN3CCCC(NC(=O)c4cccnc4)C3)cc2)c1 (stereo not drawn) | ? | 28µM* | · | ·
CCOc1ccc(NC(=O)c2cc(-c3ccc[nH]3)n[nH]2)cc1 | 1% | 6% | 7.1µM* | 3%
c1cc(-c2ccnc3nc(CCC4CCCC4)nn23)ccn1 | 35µM* | -2% | i | -1%
O=C(NCc1ccccc1)c1cnc2n1CCN(Cc1ccccc1F)CC2 | ? | 28µM* | i | -8%[70.6 µM]
O=C([C@H]1CCCN1C(=O)c1ccc(F)cc1)N1CCCC(c2nc3ccncc3[nH]2)C1 (stereo partly drawn) | -9% | -13% | · | ·
O=C(Nc1ccc(Cl)cc1)N1CCCN(c2ccc3nnc(C4CC4)n3n2)CC1 | -26% | -2% | · | ·
CSc1ccc(-c2ccc3c(c2)C(=O)N2CCN(C(=O)CC(C)(C)C)C[C@@H]2C(=O)N3)cc1 | ? | 35µM* | i | -20%
COc1ccc(-c2noc([C@@H]3CCCN3C(=O)c3cc4ccccc4[nH]3)n2)cc1OC | -10% | -14% | i | -4%
COc1ccccc1CNC(=O)C[C@@H]1c2nc(-c3cccnc3)sc2C[C@@H]2[C@](C)(CO)[C@H](O)CC[C@]21C | 79µM* | ? | i | -10%
Cn1ccc2c(C(=O)NCc3cccnc3)nc(-c3cccc(N4CCOCC4)c3)cc21 | ? | ? | i | -21%[70.6 µM]
Cc1ccc(OC2(C(=O)N(C)Cc3n[nH]c4c3CCCC4)CCNCC2)cc1 | ? | ? | i | -18%
COc1ccc(C(=O)N2CCC(C(=O)N3CCC(c4ccccc4)CC3)CC2)cc1 | -34% | -28% | · | ·
O=C1Nc2ccccc2CC12CCCCN2Cc1ccc(F)cc1 (stereo not drawn) | ? | 79µM* | i | -2%[70.6 µM]
CN(C)C(=O)c1ccnc(-c2nnc3ccc(N4CCCCC4)nn23)c1 | 32µM* | 5%[172 µM] | i | -2%[70.6 µM]
O=C(c1nn(CC2CC2)c2c1CNCC2)N1CCC(Cc2ccccc2)CC1 | 40µM* | ? | · | ·
O=C(NCc1ccccc1Cn1cccn1)c1ccc2cccc(F)c2n1 | ? | ? | i | 2%
CNC(=O)C1CCN(C(=O)c2coc(COc3ccc4ccc(OC)cc4c3)n2)C1 (stereo not drawn) | ? | ? | ? | -24%
SMILES | 3T3 cytotox | HEK cytotox | Luciferase inh | NPR1 antag
N#Cc1cccnc1-c1ccc(C(=O)N2CCC(NC(=O)c3ccncc3)CC2)cc1 | -27% | -15% | · | ·
CN(Cc1ccc(C2CCCCO2)s1)CC1CCN(CCc2ccc(F)cc2)CC1 (stereo not drawn) | ? | 45µM* | i | -6%
CCn1ncc(NC(=O)Cn2ncc3cc(-c4cccc(F)c4F)ccc32)n1 | -54% | -67% | ? | ?
COc1ccc(CC(=O)N(C)Cc2ccc(F)cc2)cc1 | -25%[138 µM] | ? | i | -2%[70.6 µM]
COc1cccc(CN2CCC3(CC2)NCCc2c3[nH]c3ccccc23)c1 | 35µM* | 32µM* | i | -15%
Cc1noc(C)c1[S+](=O)([O-])N1CCC2(CC1)CC(c1cccc(C(F)(F)F)c1)=NO2 | 4.5µM* | ? | · | ·
COCC(=O)N[C@@H]1CN(C(=O)c2ccc(OC)cc2OC)CC[C@@H]1c1nc(C)no1 | -10% | -2% | · | ·
O=C(Nc1cccnc1)c1nc2c(o1)CCN(Cc1cccs1)CC2 | ? | 89µM* | ? | -19%[70.6 µM]
CC(C)NS(=O)(=O)c1ccc2c(c1)nc(-c1ccc(-c3ccn[nH]3)o1)n2C(C)C | ? | ? | i | -17%
COc1ccc(-c2cc(-c3ccc(OC)c(OC)c3)cn3cncc23)cc1 | 40µM* | 71µM* | i | -12%[70.6 µM]
CC(=O)N1Cc2ccccc2CC2(CCCN(C)C2)C1 (stereo not drawn) | i | -6%[172 µM] | · | ·
CC(c1ccc(-c2cc(N3CCN(C)CC3)nc(N)n2)cc1)N1CCOCC1 (stereo not drawn) | -19% | ? | i | 1%
Cc1cccc(C(=O)N2CC(CNC(=O)N3CCCC3)C3(CCOCC3)C2)c1 (stereo not drawn) | i | 1% | · | ·
COc1ccccc1-c1cc(N2CCN(c3ccccn3)CC2)c2onc(C)c2n1 | ? | ? | i | -3%[70.6 µM]
COc1ccc(-c2ccc(NC(=O)c3ccc(F)cc3)cc2)nn1 | 4%[138 µM] | 2%[172 µM] | · | ·
COc1ccc(-c2noc(-c3ncn4c3COC(c3ccc(F)cc3)C4)n2)cc1OC (stereo not drawn) | 28µM* | ? | i | 4%
O=C(Nc1ccc2c(N3CCOCC3)ncnc2c1)c1cccc(Cl)c1 | 7.1µM* | ? | i | -3%
O=S(=O)(c1ccccc1F)N1CC(n2cnnc2-c2ccccc2)C1 | ? | -28% | · | ·
CNC(=O)c1ccc2c(c1)OCCN(c1ccccc1)C2 | -25%[174 µM] | ? | i | 1%[70.6 µM]
O=C(Nc1cccc(Cl)c1)C1=NO[C@@H]2CN(c3ccccn3)C[C@H]12 | ? | 100µM* | i | -8%[70.6 µM]
CC(C)CN(Cc1cccnc1)C1CN(C(=O)CC2CCCCC2)C1 | 5.6µM* | ? | i | -16%
CN1C[C@@H](NC(=O)c2ccc(C#N)cc2)C[C@H]1c1nc(-c2cncnc2)no1 | -13%[174 µM] | ? | 45µM* | 2%[70.6 µM]
Cn1ncc2c(C(=O)Nc3cccnc3)cc(-c3ccc(C(F)(F)F)cc3)nc21 | -2% | 4% | · | ·
COc1cccc(CN2CCC(Cn3c(C)cnc3-c3ccccc3)CC2)c1OC | -30% | ? | · | ·
